By AC50 is commonly meant the midpoint of the concentration-response curve, whichever way the signal moves.

Experiment [1] in a line: BSK_CASM3C_SRB: Viability Assessment in the BioMAP Diversity Plus: CASM3C Assay (AID 2283050).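 Also: total protein by SRB staining as cytotoxicity measure in parallel cultures; cells exposed to compound for 24 h.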 As to conditions: primary human coronary artery smooth muscle cells.
Read-out in experiment [2]: Thrombomodulin, THBD (gene 7056)
The experiment in a line: BSK_CASM3C_Thrombomodulin: BioMAP Diversity Plus: CASM3C Assay for Thrombomodulin Biomarker Activity (AID 2283051).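 Also: thrombomodulin protein level measured by ELISA 24 h after dosing.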 As to conditions: primary human coronary artery smooth muscle cells; actives raise or lower the signal.

Read-out in experiment [3]: Tissue Factor, F3 (gene 2152)
The experiment can be described thus: BSK_CASM3C_TissueFactor: BioMAP Diversity Plus: CASM3C Assay for Tissue Factor Biomarker Activity (AID 2283052).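 Also: cell surface tissue factor protein level read by ELISA.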 As to conditions: primary human coronary artery smooth muscle cells; actives raise or lower the signal.

Read-out in experiment [4]: Interferon-gamma inducible Protein 10 (IP10), CXCL10 (gene 3627)
The experiment can be described thus: BSK_hDFCGF_IP10: BioMAP Diversity Plus: hDFCGF Assay for Interferon-gamma inducible Protein 10 (IP10) Biomarker Activity (AID 2283053). As to conditions: primary human foreskin fibroblasts; actives raise or lower the signal. A digest of the protocol:
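Cells: human dermal foreskin fibroblasts. Exposure: 24 h post-dosing. Detection: IP-10 ELISA, with values expressed against DMSO controls and fitted in both directions.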

Read-out in experiment [5]: Urokinase-type plasminogen activator receptor (uPAR), PLAUR (gene 5329)
The experiment in a line: BSK_CASM3C_uPAR: BioMAP Diversity Plus: CASM3C Assay for Urokinase-type plasminogen activator receptor (uPAR) Biomarker Activity (AID 2283054).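 Also: cell-surface uPAR protein level quantified by ELISA.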 As to conditions: primary human coronary artery smooth muscle cells; actives raise or lower the signal.

Read-out in experiment [6]: Vascular cell adhesion molecule 1 (VCAM1), VCAM1 (gene 7412)
The experiment can be described thus: BSK_CASM3C_VCAM1: BioMAP Diversity Plus: CASM3C Assay for Vascular cell adhesion molecule 1 (VCAM1) Biomarker Activity (AID 2283055).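 Also: VCAM-1 protein level quantified by ELISA on the cells.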 As to conditions: primary human coronary artery smooth muscle cells; actives raise or lower the signal.

Read-out in experiment [7]: Collagen III, COL3A1 (gene 1281)
The experiment in a line: BSK_hDFCGF_CollagenIII: BioMAP Diversity Plus: hDFCGF Assay for Collagen III Biomarker Activity (AID 2283056). As to conditions: primary human foreskin fibroblasts; actives raise or lower the signal. A digest of the protocol:
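Human foreskin primary fibroblasts were exposed to test chemicals for 24 h, after which collagen III was quantified by ELISA. Activity was fitted bidirectionally against DMSO as negative control and baseline.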

Read-out in experiment [8]: Epidermal growth factor receptor (EGFR), EGFR (gene 1956)
The experiment in a line: BSK_hDFCGF_EGFR: BioMAP Diversity Plus: hDFCGF Assay for Epidermal growth factor receptor (EGFR) Biomarker Activity (AID 2283057). As to conditions: primary human foreskin fibroblasts; actives raise or lower the signal. A digest of the protocol: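 Dosing human primary skin fibroblasts, then measuring surface EGFR by ELISA at 24 h, gives the endpoint; gains and losses relative to DMSO were fitted in both directions.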

Read-out in experiment [9]: Interleukin-8 (IL8), CXCL8 (gene 3576)
The experiment can be described thus: BSK_hDFCGF_IL8: BioMAP Diversity Plus: hDFCGF Assay for Interleukin-8 (IL8) Biomarker Activity (AID 2283058). As to conditions: primary human foreskin fibroblasts; actives raise or lower the signal. The essentials: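 hDFCGF human dermal fibroblasts; 24 h chemical exposure; IL-8 by ELISA; bidirectional curve fit vs DMSO baseline; gain or loss of signal scored.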

Experiment [10] is described as follows: BSK_hDFCGF_Proliferation: Cell Proliferation Assessment in the BioMAP Diversity Plus: hDFCGF Assay (AID 2283059).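 Also: curves fitted for both rise and fall of signal versus DMSO baseline.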 As to conditions: primary human foreskin fibroblasts. A digest of the protocol:
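Primary human foreskin fibroblasts, sub-confluent; […]; 10% TCA fix, 0.1% SRB stain, A560 total protein. Gain/loss fitted bidirectionally vs DMSO control.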

Several values for one entry are separate records, joined by “and”; a condition that tells them apart may be missing. Equal values may be shown once. More than one record can exist for a structure, and the calls need not agree. Activity calls are given as the source filed them. The calls were made as follows: active = hit-call score of the fitted dose curve at least 0.9, where 1 is the maximum; inactive = score below 0.9.

On to `FC(F)(F)C(F)(F)C(F)(F)C(F)(F)CCI`, for which the outcome in experiment [1], in experiment [2], in [3], in experiment [4], in experiment [5] and in experiment [6] was inactive. For the same compound, the outcome in [7], in experiment [8], in experiment [9] and in [10] was inactive.
With `O=C(O)C(F)(F)C(F)(F)C(F)(F)C(F)(F)F`, the outcome in experiment [1], in experiment [2], in [3], in experiment [4], in experiment [5] and in experiment [6] was inactive. Also, the result in experiment [7], in experiment [8], in [9] and in [10] was inactive.
For the compound `O=C(O)C(F)(F)C(F)(F)C(F)(F)C(F)(F)C(F)(F)C(F)(F)C(F)(F)C(F)(F)C(F)(F)C(F)(F)C(F)(F)C(F)(F)F`, the outcome in experiment [1], in experiment [2], in experiment [3], in [5], in [8] and in experiment [9] was inactive. Besides, in [10], the outcome was inactive. In addition, the half-maximal activity concentration (AC50) in experiment [2] is 13.3 µM (active); in experiment [4] it was 1.86 µM (active) and 1.07 µM (active); in experiment [6] it was 7.09 µM (active) and 4.44 µM (active); in experiment [7], 2.45 µM (active) and 896 nM (active); in experiment [10], 2.47 µM (active).
Turning to `OCC(F)(F)C(F)(F)C(F)(F)C(F)(F)C(F)(F)C(F)(F)F`, the result in [1], in experiment [2], in [3], in experiment [5], in experiment [6] and in [8] was inactive. Also, in [9], the result was inactive. Also, the AC50 was 55.1 µM (active) and 41.2 µM (active) in experiment [4]; 30 µM (active) and 49.7 µM (active) in experiment [7]; 56.1 µM (active) and 54.4 µM (active) in experiment [10].
For the compound `O=C(CC(=O)C(F)(F)C(F)(F)F)C(F)(F)F`, the outcome in [1], in experiment [2], in experiment [3], in [4], in experiment [5] and in [6] was inactive. Besides, the result in [7], in experiment [8], in experiment [9] and in experiment [10] was inactive.
In the case of `CCCCCCCCC(F)(F)C(F)(F)C(F)(F)C(F)(F)C(F)(F)C(F)(F)F`, the outcome in [1], in [2], in experiment [3], in experiment [4], in experiment [5] and in experiment [6] was inactive. The result in [7], in [8], in [9] and in experiment [10] was inactive.
Turning to `CCCCCCOC(=O)c1ccccc1O`, the result in [1], in experiment [2], in experiment [3], in experiment [5], in experiment [6] and in experiment [8] was inactive. Further, the AC50 in experiment [4] is 38.1 µM (active) and 40.6 µM (active); in experiment [7] it was 24.5 µM (active) and 16.9 µM (active); in experiment [9] it was 36.9 µM (active) and 42.9 µM (active); in experiment [10], 15.1 µM (active) and 14.2 µM (active).
With `CCCCCCCOC(=O)c1ccccc1C(=O)OCCCCCCC`, the result in [1], in experiment [2], in experiment [3], in experiment [4], in experiment [5] and in [6] was inactive. For the same compound, the result in experiment [7], in experiment [8], in experiment [9] and in [10] was inactive.
On to `Nc1ccc([N+](=O)[O-])cc1O`, for which the result in experiment [1], in experiment [3], in experiment [4], in experiment [5], in experiment [6] and in experiment [7] was inactive. Also, the outcome in [8] and in experiment [9] was inactive. The concentration at half-maximal activity (AC50) in experiment [2] was 20 µM (active); in experiment [10], 11.1 µM (active).
`CCCCC(CC)COP(=O)(O)OCC(CC)CCCC` (stereo not given): the result in experiment [1], in [2], in [3], in [5], in experiment [6] and in experiment [8] was inactive. Also, the result in experiment [9] was inactive. Further, the AC50 in [4] was 24.9 µM (active) and 28.3 µM (active); in experiment [6] it was 988 nM (active); in [7], 26.9 µM (active) and 27.5 µM (active); in experiment [8], 20 µM (active); in experiment [10] it was 32.9 µM (active) and 34.6 µM (active).
Regarding `FC(F)(Br)C(F)(F)C(F)(F)C(F)(F)C(F)(F)C(F)(F)Br`, the result in [1], in experiment [2], in [3], in [4], in experiment [5] and in experiment [6] was inactive. Also, the outcome in experiment [7], in experiment [8], in [9] and in [10] was inactive.
With `CC(C)(C)C(=O)CC(=O)C(F)(F)C(F)(F)C(F)(F)F`, the outcome in experiment [1], in [2], in experiment [3], in experiment [4], in [5] and in experiment [6] was inactive. The result in [7], in experiment [8], in [9] and in [10] was inactive.
In the case of `O=P(O)(O)OCCC(F)(F)C(F)(F)C(F)(F)C(F)(F)C(F)(F)C(F)(F)F`, the outcome in experiment [1], in [2], in experiment [3], in experiment [4], in experiment [5] and in experiment [6] was inactive. In addition, the result in [7], in [8], in experiment [9] and in experiment [10] was inactive. In experiment [4], the AC50 was 7.21 µM (active).
`FC(F)(F)C(F)(F)C(F)(F)C(F)(F)C(F)(F)C(F)(F)C(F)(F)C(F)(F)CCS`: the outcome in [1], in experiment [2], in [3], in experiment [4], in [5] and in experiment [6] was inactive. Moreover, the result in experiment [7], in experiment [8], in [9] and in experiment [10] was inactive. Moreover, the AC50 in experiment [3] was 43.8 nM (active).
For the compound `O=C(O)C(F)(F)C(F)(F)C(F)(F)C(F)(F)C(F)(F)C(F)(F)C(F)(F)C(F)(F)Cl`, the result in experiment [1], in experiment [2], in experiment [3], in experiment [5], in experiment [6] and in experiment [7] was inactive. For the same compound, in experiment [9], the outcome was inactive. Besides, the AC50 was 39.2 µM (active) and 41.9 µM (active) in [4]; 8.33 µM (active) in experiment [7]; 7.33 µM (active) and 55.2 µM (active) in experiment [8]; 43.1 µM (active) and 45.7 µM (active) in experiment [10].
As for `C=CC(=O)OCC(F)(F)C(F)(F)C(F)(F)C(F)(F)COC(=O)C=C`, the AC50 is 43 µM (active) and 43.7 µM (active) in experiment [1]; 52.7 µM (active) and 47.5 µM (active) in [3]; 8.28 µM (active) and 8.38 µM (active) in experiment [4]; 48.9 µM (active) and 50 µM (active) in [5]; 17.7 µM (active) and 19.7 µM (active) in experiment [6]; 30 µM (active) in [8]. Moreover, the AC50 in [9] was 11.5 µM (active) and 14.4 µM (active); in [10], 2.13 µM (active) and 1.2 µM (active). For the same compound, the outcome in experiment [2], in [7] and in [8] was inactive.
As to `O=C(O)C(F)(F)C(F)(F)C(F)(F)C(F)(F)C(F)(F)C(F)(F)C(F)(F)C(F)(F)C(F)(F)C(F)(F)C(F)(F)C(F)(F)C(F)(F)F`, the result in experiment [1], in experiment [2], in [3], in [4], in [5] and in experiment [6] was inactive. In addition, the outcome in [7], in [8], in experiment [9] and in [10] was inactive. The AC50 was 5.35 µM (active) in [4] and 0.641 µM (active) in [7].

The record behind these values is PubChem BioAssay (EPA / NIEHS).
